# Shown are actives, neighbours in structure and some others; about 11% of the full set was active somewhere.
# PNC inhibitor – blocks assembly of the perinucleolar compartment | PC3M PTB-GFP, PNC prevalence imaging, 16 h; active compounds read low | activity change (PNC), negative = inhibition, % at 10 µM | actives 3.1% (n = 140,000) | AID 2417;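 active = readout at or below -70, meaning at least 70% loss of cells showing the perinucleolar compartment, a nuclear body marking cancer cells; inconclusive = readout between -30 and a set limit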;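 also: plate controls were DMSO wells for no effect and camptothecin positive control wells for full effect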
#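 Compounds are pinned in duplicate onto adhered PC3M cells stably expressing GFP-tagged PTB and incubated 16 h at 37 C. Cells are then fixed, nuclei stained with Hoechst, and PNC-positive cells counted.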
# ALDH1A1 block – inhibitors of human aldehyde dehydrogenase 1A1; P00352; Purified ALDH1A1, NADH fluorescence, propionaldehyde substrate; Potency, µM (highest dose often 75.3 µM), inactives show at the highest dose activity, negative = inhibition, hits mostly inhibitors; actives 7.3% (n = 220,000); AID 1030; active = well fitted inhibition curve with a large enough effect, not every such curve was filed as active; inconclusive = small, poorly fitted or top-dose-only effect, or another doubt; inactive = no such curve, though single readings can be large or run the other way;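 also: potency is read from the fitted curve at half-maximal effect; plate controls were no enzyme wells and a reference inhibitor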
# Target sequence (P00352 whole entry, looked up): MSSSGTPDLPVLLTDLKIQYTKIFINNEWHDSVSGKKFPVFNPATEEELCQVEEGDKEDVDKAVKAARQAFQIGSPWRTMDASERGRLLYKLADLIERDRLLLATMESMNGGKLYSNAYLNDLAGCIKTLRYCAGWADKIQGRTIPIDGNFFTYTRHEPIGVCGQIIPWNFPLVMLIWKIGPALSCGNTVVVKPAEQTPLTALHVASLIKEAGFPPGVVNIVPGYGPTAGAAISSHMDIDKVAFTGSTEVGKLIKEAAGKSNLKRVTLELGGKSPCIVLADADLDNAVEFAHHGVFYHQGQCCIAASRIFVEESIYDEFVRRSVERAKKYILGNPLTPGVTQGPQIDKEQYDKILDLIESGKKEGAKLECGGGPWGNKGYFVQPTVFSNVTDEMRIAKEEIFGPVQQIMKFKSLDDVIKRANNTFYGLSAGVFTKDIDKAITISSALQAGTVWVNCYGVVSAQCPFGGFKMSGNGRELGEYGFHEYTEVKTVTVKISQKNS
# CBFb-RUNX1 inh – inhibitors of human CBF-beta and RUNX1 interaction; Potency, µM (top dose mostly 59.8 µM), without a hit: at the top dose activity, negative = inhibition, hits mostly inhibitors; 230,000 tested, under 10 active; Q01196+Q13951; AlphaScreen CBFb-His/RUNX1-biotin binding, biochemical; also: % of control where 0% means no effect
#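 AlphaScreen proximity signal reports loss of binding between His-tagged CBF-beta and biotin-labelled RUNX1, each at 30 nM. Proteins are pre-associated for 20 minutes, compounds added for 15 minutes, then beads for 90 minutes, all at ambient temperature.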
# HPGD block – blocks human HPGD enzyme activity | Potency, µM, for the others: at the highest dose activity change, negative = inhibition, usual class: inhibitors | actives 4.3% (n = 150,000) | purified HPGD, NADH fluorescence kinetic, PGE2 substrate | P15428; active = well fitted inhibition curve with a large enough effect, not every such curve was filed as active; inconclusive = small, poorly fitted or top-dose-only effect, or another doubt; inactive = no such curve, though single readings can be large or run the other way; also: potency is read from the fitted curve at half-maximal effect; % is scaled to controls: 0 for no effect and ±100 for the full control effect
# Target sequence (P15428 whole entry, looked up): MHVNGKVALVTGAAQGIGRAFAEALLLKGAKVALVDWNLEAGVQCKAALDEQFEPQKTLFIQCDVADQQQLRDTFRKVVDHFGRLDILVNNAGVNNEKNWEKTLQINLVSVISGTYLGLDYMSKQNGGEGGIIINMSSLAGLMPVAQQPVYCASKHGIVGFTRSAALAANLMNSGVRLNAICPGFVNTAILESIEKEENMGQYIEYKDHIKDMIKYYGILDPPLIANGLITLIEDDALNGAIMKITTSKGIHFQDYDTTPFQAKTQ
#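 NADH formation kinetics: reaction with 30 uM PGE2 and 1 mM NAD+ (final), 20 nM enzyme, Tris-HCl pH 8 with Tween 20, after 15 min compound preincubation at room temperature. Fluorescence change, last versus first of five reads.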
# HTT cytoprotect – cytoprotection in Huntington HTT-Q103 PC12 cell model; PC12 HTT-Q103 induced, cytoprotection, ATP luminescence, 40 h; Potency, µM (doses to about 56.4 µM), without a hit: cytoprotection (ATP increase), usual class: activators; actives 0.14% (n = 230,000); AID 1471; also: potency is read from the fitted curve at half-maximal effect; % of control where 0% means no effect; nearly all actives have a fitted effect of over 45% in size
#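 Compounds were screened for protection of PC12 cells against cell death after tebufenozide induction (100 nM final) of mutant Huntingtin exon 1 (Q103) fused to GFP.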
# HTT aggregate – inhibitors of mutant huntingtin aggregate formation in PC12 cells; PC12 HttQ103-GFP aggregates, Acumen cytometry, 40 h; Potency, µM (series often up to 46.1 µM), inactives show at the highest dose activity change, negative = inhibition, hits mostly inhibitors; actives 1.1% (n = 220,000); also: potency is read from the fitted curve at half-maximal effect; % is scaled to controls: 0 for no effect and ±100 for the full control effect; nearly all actives have a fitted effect of over 60% in size
#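 Using laser scanning cytometry, GFP-positive aggregates were counted after lysis of PC12 cells induced with 100 nM tebufenozide to express HTT exon 1 Q103–GFP. Compounds were tested in titration.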
# Starred values were filed as active, the others as inactive; ? = inconclusive; . = no result given; [ ] = remark or other dose. Unless noted, calls follow the shape of the dose curve; as a rule, active = well fitted curve in the direction sought with a large enough effect; inconclusive = small, poorly fitted or top-dose-only effect, or another doubt; inactive = no such curve, though single readings can be large; an effect the other way counts as inactive or inconclusive.
SMILES,PNC inhibitor,ALDH1A1 block,CBFb-RUNX1 inh,HPGD block,HTT cytoprotect,HTT aggregate
COCc1cc(C)nc(SCC(=O)Oc2ccccc2)c1C#N,.,-9.6%,61.2%,.,-17.9%,1.8%
Cc1ccc(O)c(NC(=S)NC(=O)c2ccccc2Cl)c1,.,?,-15.4%,.,-66.2%,-30.8%
COC(=O)c1ccc(N2C(=O)CC(N(C)CCc3ccc(OC)c(OC)c3)C2=O)cc1 (stereo not drawn),-119.4*,3.55µM*,-2.3%,-11.8%,-8.8%,8.5%
N=S(=O)(O)Cc1noc2ccccc12,.,-2.8%,1.2%,-15.5%,.,.
CS(=O)(=O)N(CC(=O)NCc1ccc2c(c1)OCO2)Cc1ccc(Cl)cc1,?,-2.5%,-3.8%,-4.9%,10.7%[10 µM],-8.9%
COc1cc(C(=O)Nc2nnc(C(C)(C)C)s2)c([N+](=O)[O-])cc1OC,-3.2,?,4.5%,20µM*,-7.1%[10 µM],6.2%
CN(C)C(=O)COC(=O)/C=C/c1ccccc1[N+](=O)[O-],-23.1,-7.5%,-0.4%,2.0%,-15.3%,5.7%
COc1cccc(NC(=O)CSc2nnc(Cc3cccs3)n2-c2ccc(C)cc2)c1,-1.9,2.99µM*,0.3%,-14.6%,-22.5%,13.3%
O=C(c1ccccc1Cl)N1CCCC(c2nc3c(nnn3Cc3ccccc3)c(=O)[nH]2)C1 (stereo not drawn),15.2,-13.1%,-3.7%,15.8µM*,-14.3%[10 µM],22.3%
O=C(COC(=O)C1CCN(S(=O)(=O)c2cccc3cccnc23)CC1)c1ccc([N+](=O)[O-])cc1,-26.5,6.31µM*,0.1%,-6.0%,-4.3%[10 µM],-0.5%
CS(=O)(=O)c1ccc(Cl)c(NC(=O)CCl)c1,.,3.16µM*,-2.1%,.,-186.6%,29.6%
COc1ccc2c(c1)c(C(=O)CN1CCN(C(=O)c3ccco3)CC1)c(C)n2C,-22.4,?,-3.5%,3.5%,-29.3%,1.5%[9.22 µM]
CC1=C(C(=O)Nc2cccc(F)c2)C(c2ccsc2)C2=C(CC(C)(C)CC2=O)N1 (stereo not drawn),-81.5*,?,2.9%,?,-49.2%[10 µM],-3.9%
CC(=O)c1ccc(N/N=C(/C(N)=O)C2=NC(C)(C)Cc3ccccc32)cc1,?,-3.9%,?,-14.5%,-20.8%[10 µM],11.2µM*
Cc1cc(C)n(-c2nc(C)nc(N)n2)n1,?,7.7%,3.0%,-6.2%,7.1%,0.794µM*
Cc1ccc(S(=O)(=O)Oc2cccc(/C=N/Nc3ccc(C(=O)O)cc3)c2)cc1,.,.,-9.4%,.,25.3%[10 µM],19.4%[9.22 µM]
COc1ccc(/C=N/NC(=O)CNc2c(Br)cc(C)cc2Br)c(C(=O)O)c1OC,.,7.08µM*,25.3%,.,-42.4%,7.9%
O=C1C(Nc2ccccc2)=C(N2CCCCC2)C(=O)c2ccccc21,61.0,20µM*,-6.4%,-1.3%,-70.6%,?
CN(Cc1ccccc1)C(=O)C1CCN(S(=O)(=O)c2cc([N+](=O)[O-])ccc2Cl)CC1,26.9,6.31µM*,-2.0%,.,8.2%[10 µM],14.5%
Cc1noc(C)c1S(=O)(=O)N1CCN(C(c2ccccc2)c2ccc(Cl)cc2)CC1 (stereo not drawn),-89.9*,?,2.1%,-8.0%,9.3%,-20.1%
COc1ccc(C(=O)NC(=S)NNC(=O)COc2ccccc2)cc1,.,17.8µM*,-2.3%,.,-50.7%,-15.8%
Cc1ccc(NS(=O)(=O)c2ccc(C(=O)N3CCN(c4ccccn4)CC3)cc2)cc1,7.9,-4.3%,2.9%,-9.9%,-13.8%,11.2µM*
COc1ccc(C(O)C2=CCCC2=O)cc1 (stereo not drawn),.,-4.9%,-4.4%,-9.2%,?,.
Oc1ccc(N=Nc2n[nH]c(-c3ccc(Cl)cc3)n2)cc1,18.7,8.0%,-21.4%,-2.0%,-58.3%,17.8µM*
O=C(Cn1nnc(-c2ccccc2F)n1)NCCc1ccccc1,-16.2,-9.0%,0.2%,-24.9%,-23.7%,-14.7%
SMILES,PNC inhibitor,ALDH1A1 block,CBFb-RUNX1 inh,HPGD block,HTT cytoprotect,HTT aggregate
CC(=O)NS(=O)(=O)c1ccc(NC(=O)c2cc(-c3ccc(C)c(C)c3)nc3ccccc23)cc1,-96.3*,-7.8%,-2.3%,-23.2%,-39.2%,?
COC(=O)N[C@@H](CCc1ccccc1)[C@]1(C(=O)OC)CCCC1=O,.,1.5%,-11.3%,-1.1%,-12.7%,.
CCOC(=O)N/N=C(\c1ccccc1)C(O)c1ccccc1 (stereo not drawn),.,4.7%,4.7%,.,-15.0%[10 µM],-12.8%[9.22 µM]
O=c1[nH]nc(-c2ccc(F)cc2)cc1Cc1ccccc1,.,.,5.4%,.,1.5%[10 µM],-18.1%[9.22 µM]
CC(=O)Oc1ccc(C(=O)Nc2cccc(C(=O)c3ccc(C)c(C)c3)c2)cc1,32.1,-1.8%,-5.0%,-16.1%,-6.8%,-4.1%
Cc1ccsc1/C=N/n1c(-c2ccccc2)n[nH]c1=S,25.3,?,-3.9%,12.6µM*,-8.4%[10 µM],5.1%
c1ccc(Cn2nnc3c(N4CCCC4)ncnc32)cc1,-21.8,?,2.6%,-10.9%,-23.1%[10 µM],-26.4%
COc1ccc(CC(=O)NNC(=O)Cc2ccc(OC)cc2)cc1,.,-9.4%,2.6%,.,-20.8%,?
COc1ccc(-c2noc(CCCC(=O)Nc3cccnc3)n2)cc1OC,.,.,7.7%,.,9.1%[10 µM],6.0%[9.22 µM]
O=S(=O)(c1ccc(Cl)c(NC(=S)N/N=C/c2ccc(O)cc2)c1)N1CCOCC1,?,10µM*,-7.9%,-27.3%,-31.9%[0.074 µM],-26.2%
CCOc1cc(/C=C2\SC(=N)N(c3nonc3N)C2=O)ccc1OCCN1CCOCC1,.,6.0%,-1.0%,.,-19.7%[10 µM],-8.7%[9.22 µM]
CCCC(=O)Nc1ccccc1NC(=O)c1ccc(OC)cc1,.,?,0.3%,.,-36.9%,-10.0%[9.22 µM]
CCOC(=O)N1CCN(C(=O)c2oc(=O)c3ccccc3c2-c2ccc(C)cc2)CC1,?,0.0141µM*,-25.9%,-8.3%,-1.5%,1.6%
CC12C=CC(=O)C=C1[C@@H](F)CC1C2C(O)CC2(C)C1CC[C@]2(O)C(=O)CO (stereo partly drawn),.,1.3%,20.9%,-7.7%,-3.3%,22.4%
Cc1ccccc1N1C(=O)CC(Nc2ccc3c(c2)OCO3)C1=O (stereo not drawn),.,-6.6%,2.6%,.,-17.4%,9.6%
c1ccc(Cc2nnc3sc(-c4ccc5c(c4)OCCO5)nn23)cc1,35.6,?,-1.4%,?,-15.3%,-16.4%
O=S(=O)(NCc1ccc(Cl)cc1)c1ccc(Cl)nc1,?,5.7%,-3.2%,-8.4%,-24.1%,-20.4%
COc1ccc(N=C2C(=O)N3CCCc4cccc2c43)cc1,37.2,0.0355µM*,-6.2%,-20.2%,-7.3%[10 µM],-4.5%
Cc1[nH]n(-c2ccccc2)c(=O)c1C=Nc1cccc2cccnc12,-14.4,-10.3%,-6.7%,-19.3%,-68.8%[10 µM],?
COc1ccc(/C(N)=N/OC(=O)C2CCC(=O)N2S(=O)(=O)c2ccc(C)cc2)cc1 (stereo not drawn),-89.0*,-11.4%,8.1%,-11.6%,11.3%[0.074 µM],14.5%
